Test results from the supplement of paper PMC11732987, “Enantioselective OTUD7B fragment discovery through chemoproteomics screening and high-throughput optimisation” (Communications Chemistry, 2025).

Key:
Test in all cases: log2 ratio of Biotin-Ahx-Ub-VS probe labelling (fragment/DMSO); higher = less target engagement (more negative = stronger competition), active = hit call of the paper (q ≤ 0.05, log2 ratio ≤ -1)
Settings in all cases: compound concentration: 200 uM; treatment time: 3 h
USP34 = USP34 (UniProt Q70CQ2)
Method in brief: (§1)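 Fragment (200 µM) or vehicle was incubated for 3 h with triplicate HEK293T lysate samples of 495 µg, which were then treated with Biotin-Ahx-Ub-VS at 0.5 µM final for 1 h. Labelled DUBs were enriched on NeutrAvidin, digested with LysC and trypsin, and analysed by diaPASEF LC-MS/MS. Values are average log2 fragment/vehicle ratios from an unpaired t-test on global-median-normalised Spectronaut label-free quantities, using proteins with ≥2 unique peptides.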

USP36 = biological target: T1, USP36 (UniProt Q9P275)
T1 sequence (whole entry): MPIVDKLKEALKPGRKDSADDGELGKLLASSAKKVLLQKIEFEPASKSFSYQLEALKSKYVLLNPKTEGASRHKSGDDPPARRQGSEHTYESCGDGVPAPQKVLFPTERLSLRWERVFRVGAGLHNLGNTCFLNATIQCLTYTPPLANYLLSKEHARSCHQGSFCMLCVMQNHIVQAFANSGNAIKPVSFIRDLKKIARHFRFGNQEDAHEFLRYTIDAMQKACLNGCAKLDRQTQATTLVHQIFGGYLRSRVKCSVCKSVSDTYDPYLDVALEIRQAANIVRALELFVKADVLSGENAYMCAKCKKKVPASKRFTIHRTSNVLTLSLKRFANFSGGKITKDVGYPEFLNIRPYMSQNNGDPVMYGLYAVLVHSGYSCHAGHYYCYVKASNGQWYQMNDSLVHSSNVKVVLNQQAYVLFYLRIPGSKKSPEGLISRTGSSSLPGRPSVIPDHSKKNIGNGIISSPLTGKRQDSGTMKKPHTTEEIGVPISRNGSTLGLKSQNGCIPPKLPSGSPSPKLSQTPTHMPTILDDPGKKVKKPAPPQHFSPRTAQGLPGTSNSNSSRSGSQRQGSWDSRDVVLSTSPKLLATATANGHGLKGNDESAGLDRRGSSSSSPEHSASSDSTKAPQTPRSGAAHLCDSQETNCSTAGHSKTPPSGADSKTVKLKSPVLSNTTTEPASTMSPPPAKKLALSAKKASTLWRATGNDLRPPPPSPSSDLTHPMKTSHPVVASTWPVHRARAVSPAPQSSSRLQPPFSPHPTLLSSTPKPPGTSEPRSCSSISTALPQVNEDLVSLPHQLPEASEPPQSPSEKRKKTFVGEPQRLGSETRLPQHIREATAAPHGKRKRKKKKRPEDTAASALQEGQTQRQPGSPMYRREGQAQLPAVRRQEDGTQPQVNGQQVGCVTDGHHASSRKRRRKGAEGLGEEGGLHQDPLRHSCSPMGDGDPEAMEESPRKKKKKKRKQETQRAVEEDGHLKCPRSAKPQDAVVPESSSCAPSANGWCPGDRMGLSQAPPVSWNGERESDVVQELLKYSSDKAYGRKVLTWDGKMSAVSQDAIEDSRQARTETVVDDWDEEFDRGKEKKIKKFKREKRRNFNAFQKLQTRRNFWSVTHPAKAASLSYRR
Method in brief: as §1

USP38 = biological target: T2, USP38 (UniProt Q8NB14)
T2 sequence (whole entry): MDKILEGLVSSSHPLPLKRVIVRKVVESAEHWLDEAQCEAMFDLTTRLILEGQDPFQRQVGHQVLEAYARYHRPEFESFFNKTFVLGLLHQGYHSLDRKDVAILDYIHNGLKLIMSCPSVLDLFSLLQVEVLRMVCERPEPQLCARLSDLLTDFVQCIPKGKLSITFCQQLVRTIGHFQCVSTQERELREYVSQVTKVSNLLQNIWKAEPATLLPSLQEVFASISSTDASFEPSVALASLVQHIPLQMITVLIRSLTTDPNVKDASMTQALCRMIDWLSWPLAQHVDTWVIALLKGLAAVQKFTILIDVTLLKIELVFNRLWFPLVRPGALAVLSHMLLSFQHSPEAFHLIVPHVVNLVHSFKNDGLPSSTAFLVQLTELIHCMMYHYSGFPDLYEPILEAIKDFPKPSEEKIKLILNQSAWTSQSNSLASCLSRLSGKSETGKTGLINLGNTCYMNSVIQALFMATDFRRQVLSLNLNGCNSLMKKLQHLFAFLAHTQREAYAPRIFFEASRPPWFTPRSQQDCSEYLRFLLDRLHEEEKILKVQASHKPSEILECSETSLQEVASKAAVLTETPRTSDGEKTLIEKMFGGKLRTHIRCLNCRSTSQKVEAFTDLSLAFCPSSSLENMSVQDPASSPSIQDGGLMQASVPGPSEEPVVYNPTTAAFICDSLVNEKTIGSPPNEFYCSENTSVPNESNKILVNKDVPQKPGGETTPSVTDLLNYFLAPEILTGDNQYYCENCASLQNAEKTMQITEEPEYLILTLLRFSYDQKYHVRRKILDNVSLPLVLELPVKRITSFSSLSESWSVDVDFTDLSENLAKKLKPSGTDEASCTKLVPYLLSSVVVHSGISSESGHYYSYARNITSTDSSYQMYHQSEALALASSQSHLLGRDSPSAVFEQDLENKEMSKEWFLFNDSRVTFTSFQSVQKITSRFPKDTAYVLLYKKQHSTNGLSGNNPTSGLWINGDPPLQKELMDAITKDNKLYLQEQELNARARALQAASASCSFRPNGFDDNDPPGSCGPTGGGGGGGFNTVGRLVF
Method in brief: as §1

USP39 = biological target: T3, USP39 (UniProt Q53GS9)
T3 sequence (whole entry): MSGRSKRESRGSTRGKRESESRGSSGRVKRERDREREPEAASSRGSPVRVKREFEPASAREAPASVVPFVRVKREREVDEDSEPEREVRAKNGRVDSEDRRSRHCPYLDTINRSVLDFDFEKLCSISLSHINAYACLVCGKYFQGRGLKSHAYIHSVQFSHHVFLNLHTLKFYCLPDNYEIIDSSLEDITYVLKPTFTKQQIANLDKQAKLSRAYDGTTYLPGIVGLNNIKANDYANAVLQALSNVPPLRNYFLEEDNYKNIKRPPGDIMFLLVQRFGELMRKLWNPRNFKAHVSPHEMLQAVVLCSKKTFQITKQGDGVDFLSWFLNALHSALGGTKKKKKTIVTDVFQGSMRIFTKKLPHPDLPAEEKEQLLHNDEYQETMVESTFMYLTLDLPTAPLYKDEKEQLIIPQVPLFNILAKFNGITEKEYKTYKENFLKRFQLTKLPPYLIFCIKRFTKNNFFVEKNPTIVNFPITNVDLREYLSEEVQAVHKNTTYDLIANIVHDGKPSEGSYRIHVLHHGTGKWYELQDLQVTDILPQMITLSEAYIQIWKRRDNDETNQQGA
Method in brief: as §1

USP4 = biological target: T4, USP4 (UniProt Q13107)
T4 sequence (whole entry): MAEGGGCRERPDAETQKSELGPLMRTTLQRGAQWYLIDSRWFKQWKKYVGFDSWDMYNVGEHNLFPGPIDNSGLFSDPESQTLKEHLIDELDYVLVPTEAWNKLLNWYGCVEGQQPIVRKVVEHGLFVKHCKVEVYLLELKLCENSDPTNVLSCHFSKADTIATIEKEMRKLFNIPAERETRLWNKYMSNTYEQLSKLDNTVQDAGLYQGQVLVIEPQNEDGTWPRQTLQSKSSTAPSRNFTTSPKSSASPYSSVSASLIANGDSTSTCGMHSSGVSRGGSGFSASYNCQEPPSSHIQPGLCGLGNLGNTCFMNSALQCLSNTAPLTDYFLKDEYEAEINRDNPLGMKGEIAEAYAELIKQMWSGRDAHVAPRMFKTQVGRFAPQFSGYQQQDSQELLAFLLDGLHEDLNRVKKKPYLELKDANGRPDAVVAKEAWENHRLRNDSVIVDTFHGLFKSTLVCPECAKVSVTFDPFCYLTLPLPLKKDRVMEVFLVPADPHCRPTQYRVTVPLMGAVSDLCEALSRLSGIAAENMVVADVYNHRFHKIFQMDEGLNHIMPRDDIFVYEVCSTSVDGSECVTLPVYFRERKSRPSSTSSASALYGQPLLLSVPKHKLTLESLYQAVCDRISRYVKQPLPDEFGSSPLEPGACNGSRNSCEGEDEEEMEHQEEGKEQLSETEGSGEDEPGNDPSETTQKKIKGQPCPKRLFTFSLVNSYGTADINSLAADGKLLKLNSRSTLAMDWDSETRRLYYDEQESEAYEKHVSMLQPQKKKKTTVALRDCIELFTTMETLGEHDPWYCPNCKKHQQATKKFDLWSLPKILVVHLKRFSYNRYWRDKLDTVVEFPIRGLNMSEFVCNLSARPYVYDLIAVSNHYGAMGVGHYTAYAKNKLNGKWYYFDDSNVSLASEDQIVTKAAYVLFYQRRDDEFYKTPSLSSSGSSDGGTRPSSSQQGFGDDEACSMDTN
Method in brief: as §1

Measured: log2 ratio of Biotin-Ahx-Ub-VS probe labelling

Chain of USP34 (Q70CQ2 whole entry, the tested form may be a part): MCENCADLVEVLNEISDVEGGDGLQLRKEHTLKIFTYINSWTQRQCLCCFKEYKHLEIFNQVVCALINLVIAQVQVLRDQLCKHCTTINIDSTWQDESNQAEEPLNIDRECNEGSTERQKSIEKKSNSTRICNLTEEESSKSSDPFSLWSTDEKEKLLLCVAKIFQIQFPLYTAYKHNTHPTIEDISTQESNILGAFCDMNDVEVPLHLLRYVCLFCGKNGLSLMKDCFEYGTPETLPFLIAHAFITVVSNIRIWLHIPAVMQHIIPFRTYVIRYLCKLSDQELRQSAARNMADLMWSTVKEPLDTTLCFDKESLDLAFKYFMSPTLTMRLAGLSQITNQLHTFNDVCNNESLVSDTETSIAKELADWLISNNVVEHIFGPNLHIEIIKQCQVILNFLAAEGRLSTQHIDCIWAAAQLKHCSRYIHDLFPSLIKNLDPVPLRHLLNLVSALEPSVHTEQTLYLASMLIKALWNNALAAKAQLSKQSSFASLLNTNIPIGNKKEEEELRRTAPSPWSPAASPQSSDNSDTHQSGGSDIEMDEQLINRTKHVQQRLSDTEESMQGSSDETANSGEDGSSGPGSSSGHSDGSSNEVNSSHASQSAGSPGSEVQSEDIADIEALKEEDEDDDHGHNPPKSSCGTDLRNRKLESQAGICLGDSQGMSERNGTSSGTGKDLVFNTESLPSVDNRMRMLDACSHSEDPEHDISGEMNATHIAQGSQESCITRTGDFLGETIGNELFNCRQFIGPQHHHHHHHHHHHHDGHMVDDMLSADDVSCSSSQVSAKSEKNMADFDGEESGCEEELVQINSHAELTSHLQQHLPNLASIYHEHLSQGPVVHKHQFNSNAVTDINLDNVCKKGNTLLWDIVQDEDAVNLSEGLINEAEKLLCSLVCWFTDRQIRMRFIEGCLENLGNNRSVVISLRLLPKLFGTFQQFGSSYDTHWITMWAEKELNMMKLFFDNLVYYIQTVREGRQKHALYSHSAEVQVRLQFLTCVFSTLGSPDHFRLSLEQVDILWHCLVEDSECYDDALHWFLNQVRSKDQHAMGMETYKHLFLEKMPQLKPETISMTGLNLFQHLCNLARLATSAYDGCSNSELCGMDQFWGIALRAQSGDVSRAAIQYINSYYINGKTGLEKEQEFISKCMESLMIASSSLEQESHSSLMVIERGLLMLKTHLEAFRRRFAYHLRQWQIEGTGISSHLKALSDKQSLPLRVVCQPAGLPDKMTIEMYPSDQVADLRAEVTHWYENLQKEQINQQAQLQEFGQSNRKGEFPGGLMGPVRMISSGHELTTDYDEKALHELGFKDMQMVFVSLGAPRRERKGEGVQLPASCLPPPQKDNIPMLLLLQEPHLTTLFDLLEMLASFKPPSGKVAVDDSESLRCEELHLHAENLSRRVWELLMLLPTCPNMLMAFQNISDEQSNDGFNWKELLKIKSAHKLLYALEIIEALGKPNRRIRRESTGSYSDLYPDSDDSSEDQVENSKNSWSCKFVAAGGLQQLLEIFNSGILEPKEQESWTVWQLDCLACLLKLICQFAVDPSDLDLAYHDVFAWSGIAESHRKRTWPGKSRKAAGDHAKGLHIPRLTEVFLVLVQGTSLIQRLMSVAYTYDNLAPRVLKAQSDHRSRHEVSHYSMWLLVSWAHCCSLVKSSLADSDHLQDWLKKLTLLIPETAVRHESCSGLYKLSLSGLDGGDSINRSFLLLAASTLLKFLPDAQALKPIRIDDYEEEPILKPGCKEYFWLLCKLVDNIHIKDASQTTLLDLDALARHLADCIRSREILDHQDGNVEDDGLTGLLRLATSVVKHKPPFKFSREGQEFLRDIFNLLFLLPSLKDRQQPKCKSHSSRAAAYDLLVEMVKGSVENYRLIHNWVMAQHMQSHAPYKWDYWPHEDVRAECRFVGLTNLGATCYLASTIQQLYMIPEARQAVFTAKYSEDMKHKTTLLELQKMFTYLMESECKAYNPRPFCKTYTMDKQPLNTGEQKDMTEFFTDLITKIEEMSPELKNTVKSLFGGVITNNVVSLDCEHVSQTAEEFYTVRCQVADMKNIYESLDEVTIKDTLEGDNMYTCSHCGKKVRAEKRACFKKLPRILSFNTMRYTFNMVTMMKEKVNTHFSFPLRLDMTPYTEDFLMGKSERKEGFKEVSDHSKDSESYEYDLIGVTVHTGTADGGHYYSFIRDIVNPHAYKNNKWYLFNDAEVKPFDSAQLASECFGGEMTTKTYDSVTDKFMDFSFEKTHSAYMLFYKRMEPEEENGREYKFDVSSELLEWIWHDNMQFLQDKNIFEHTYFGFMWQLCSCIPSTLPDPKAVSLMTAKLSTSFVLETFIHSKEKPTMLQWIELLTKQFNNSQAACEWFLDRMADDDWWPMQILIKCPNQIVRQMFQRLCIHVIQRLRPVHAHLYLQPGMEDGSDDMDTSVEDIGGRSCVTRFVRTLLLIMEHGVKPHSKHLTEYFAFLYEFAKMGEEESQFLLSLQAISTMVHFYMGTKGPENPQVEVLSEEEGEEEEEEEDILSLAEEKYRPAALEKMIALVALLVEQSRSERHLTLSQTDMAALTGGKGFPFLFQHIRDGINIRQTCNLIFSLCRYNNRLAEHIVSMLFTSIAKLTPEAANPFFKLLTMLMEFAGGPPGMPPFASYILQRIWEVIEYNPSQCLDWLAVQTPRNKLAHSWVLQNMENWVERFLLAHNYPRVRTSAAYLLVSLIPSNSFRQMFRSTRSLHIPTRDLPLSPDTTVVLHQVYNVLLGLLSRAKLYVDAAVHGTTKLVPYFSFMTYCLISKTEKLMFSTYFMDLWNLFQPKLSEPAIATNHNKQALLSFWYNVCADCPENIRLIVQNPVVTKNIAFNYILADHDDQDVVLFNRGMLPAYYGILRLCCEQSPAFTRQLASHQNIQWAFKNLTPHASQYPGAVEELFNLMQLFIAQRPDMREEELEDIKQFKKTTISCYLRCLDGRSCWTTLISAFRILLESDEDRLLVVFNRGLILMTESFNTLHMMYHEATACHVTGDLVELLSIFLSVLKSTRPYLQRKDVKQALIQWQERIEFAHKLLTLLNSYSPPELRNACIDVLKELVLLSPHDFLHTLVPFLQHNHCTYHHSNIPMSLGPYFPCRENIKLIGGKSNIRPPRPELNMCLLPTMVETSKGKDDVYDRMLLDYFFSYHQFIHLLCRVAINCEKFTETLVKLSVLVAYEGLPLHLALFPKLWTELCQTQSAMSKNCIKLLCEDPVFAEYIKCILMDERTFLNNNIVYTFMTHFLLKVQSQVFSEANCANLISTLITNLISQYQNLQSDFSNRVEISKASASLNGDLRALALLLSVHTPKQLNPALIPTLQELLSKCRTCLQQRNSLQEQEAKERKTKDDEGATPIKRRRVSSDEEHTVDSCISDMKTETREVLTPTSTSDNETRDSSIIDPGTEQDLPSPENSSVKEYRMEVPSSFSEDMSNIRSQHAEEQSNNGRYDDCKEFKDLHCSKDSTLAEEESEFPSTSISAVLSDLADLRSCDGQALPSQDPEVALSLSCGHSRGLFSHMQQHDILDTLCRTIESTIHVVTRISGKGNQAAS

CC1(NC(=O)CCl)CCS(=O)(=O)C1 (stereo not given)
inactive: USP34 -0.257 | USP36 -0.302 | USP38 -0.653 | USP39 -0.0411 | USP4 -0.424
